# Rows were chosen to be rich in hits. Some 1.8% of all compounds tested hit in one or more screens of this group.
# L3MBTL1 block: L3MBTL1 (human) inhibition | AlphaScreen L3MBTL1–H3K9me1 peptide binding | Potency, µM (doses to about 57.1 µM), without a hit: top-dose activity, negative = inhibition, hits mostly inhibitors | 0.66% of 230,000 active | AID 485360; further: on the % scale 0 is the no-effect control and ±100 the full control effect; nearly all actives have a fitted effect of over 60% in size
#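 L3MBTL1 50 nM + b-AHA-H3(1-15)K9me1 75 nM, 30 min RT; compound added, 30 min RT; streptavidin donor/Ni-chelate acceptor beads 10 ug/mL each final, 30 min RT dark; AlphaScreen read.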
# HTT aggregate: mutant huntingtin aggregation inhibition; PC12 HttQ103-GFP aggregates, Acumen cytometry, 40 h; Potency, µM (series often up to 46.1 µM), without a hit: at the highest dose activity change, negative = inhibition, actives largely listed as inhibitors; 1.1% of 220,000 active; AID 1688; further: on the % scale 0 is the no-effect control and ±100 the full control effect; nearly all actives have a fitted effect of over 60% in size
#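 PC12/HTTQ103-GFP, ecdysone-inducible; teb 100 nM; cpd qHTS titration; GFP aggregates read on laser cytometer, Ex 488/Em 500-530 nm.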
# HTT ATP protect: Huntington cell model cytoprotection by ATP luminescence | 0.14% of 230,000 active | Potency, µM (top dose mostly 56.4 µM), for inactives: cytoprotection (ATP increase), most hits filed as activators | AID 1471 | PC12 HTT-Q103 induced, cytoprotection, ATP luminescence, 40 h; further: % of control where 0% means no effect; nearly all actives have a fitted effect of over 45% in size
#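 PC12 cells stably carrying ecdysone-inducible Htt exon 1 (Q103)–GFP were induced with 100 nM tebufenozide (final) alongside library compounds in a dose series. Cytoprotection was scored as retained ATP by ATPlite luminescence.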
# JMJD2E inh: inhibitors of human JMJD2E histone demethylase. JMJD2E catalytic domain, FDH-coupled NADH fluorescence (FDH is formaldehyde dehydrogenase). Potency, µM (top dose mostly 57.1 µM), inactives show at the highest dose activity change, negative = inhibition, actives largely listed as inhibitors. 1.6% of 230,000 active. AID 2147; active means well fitted inhibition curve with a large enough effect, not every such curve was filed as active; inconclusive means small, poorly fitted or top-dose-only effect, or another doubt; inactive means no such curve, though single readings can be large or run the other way;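 further: 0% = wells with enzyme and -100% = buffer wells without enzyme; nearly all actives have a fitted effect of over 50% in size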
# Target sequence (B2RXH2 1-337 limits assumed): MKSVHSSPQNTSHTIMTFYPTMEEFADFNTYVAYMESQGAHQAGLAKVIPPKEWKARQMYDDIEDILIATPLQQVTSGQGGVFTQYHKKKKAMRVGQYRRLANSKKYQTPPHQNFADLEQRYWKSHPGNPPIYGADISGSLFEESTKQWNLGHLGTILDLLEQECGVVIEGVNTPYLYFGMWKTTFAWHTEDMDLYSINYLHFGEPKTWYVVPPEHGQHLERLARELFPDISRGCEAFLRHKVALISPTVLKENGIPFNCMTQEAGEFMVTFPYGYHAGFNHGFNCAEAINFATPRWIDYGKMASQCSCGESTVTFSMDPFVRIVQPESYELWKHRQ
# * hit, by the source's call; ? = inconclusive; · = no result shown; ! = not active in a repeat; [ ] = remark or other dose. Unless noted, the call rests on the fitted dose curve; in most records, active means well fitted curve in the direction sought with a large enough effect; inconclusive means small, poorly fitted or top-dose-only effect, or another doubt; inactive means no such curve, though single readings can be large; an effect the other way counts as inactive or inconclusive. Potency means the concentration at half of the fitted maximal effect.
SMILES,L3MBTL1 block,HTT aggregate,HTT ATP protect,JMJD2E inh
O=S(=O)(Nc1cccnc1)c1ccccc1,·,4%,-25%,0%
O=C(Oc1c(Cl)cc(Cl)c2cccnc12)c1cccs1,16%,10µM*,-61%[10 µM],-7%
O=C1C=CC2(OCCCO2)C(Br)=C1CO,·,·,-76%,2%
Cc1nnc(N/N=C/c2ccc(-c3ccc(Br)cc3)o2)n1N,-23%,-9%,-58%,5.6µM*
O=C(O)c1cccc(-n2cccc2/C=C2/NC(=O)N(c3ccc(Cl)cc3)C2=O)c1,0.79µM*,20%,·,?
O=c1c2c(nc3c(-c4cccc5ccccc45)c[nH]n13)CCC2,-1%[11.4 µM],?,-12%,?
CN(Cc1c(O)ccc2c1oc(=O)c1ccccc12)C1CCCCC1,·,-11%,-23%,25µM*
O=C(NC[C@@H]1CCCCN1)c1cc(OCC(F)(F)F)ccc1OCC(F)(F)F,·,·,?,3%[25.5 µM]
CCN1C/C(=C/c2cccs2)c2nc3ccccc3c(C(=O)O)c2C1,-17%,-12%[9.22 µM],5%[10 µM],25µM*
NC(C(=O)O)c1ccc(O)cc1 (stereo not drawn),·,14%,4%,·
Cc1cccnc1CN1CCN(C(=O)c2cc(COc3ccc4ncccc4c3)on2)CC1,-20%,6.3µM*,-66%,-22%
CC(=O)N(C[C@@H](O)CO)c1c(I)c(C(=O)NC[C@@H](O)CO)c(I)c(C(=O)NC[C@@H](O)CO)c1I,·,·,?,4%[25.5 µM]
N[C@H](Cc1cc(I)c(Oc2cc(I)c(O)c(I)c2)c(I)c1)C(=O)O,·,·,-19%[40.3 µM],-3%[25.5 µM]
CC(C)NC(=O)Nc1ccc(Br)cc1Cl,2%,-15%[9.22 µM],-2%[10 µM],17%
O=C(C(Sc1ccccc1)c1ccccc1)N1CCN(c2ccccc2F)CC1 (stereo not drawn),-3%,10µM*,-58%,-3%
O=C(Nc1nc(-c2cccs2)c(C(=O)C(F)(F)F)s1)c1ccccc1,-14%,10µM*,·,-15%
NC(=S)N/N=C/c1c(O)ccc2ccccc12,·,9%[9.22 µM],-3%[10 µM],7.1µM*
CC(=O)Nc1cc(C)nn1-c1nc2ccccc2s1,·,3%,-107%,-22%
C#CCCCO/N=C1/C[C@@H](O)[C@@H](O)[C@@H]2[C@@H]3C(=O)N(Cc4ccc5c(c4)OCO5)C(=O)[C@H]3CC[C@@H]12,·,·,4%[10 µM],·
COc1c(-c2ccc(O)c(O)c2)oc2cc(O)cc(O)c2c1=O,·,?,-3%[1.9 µM],14µM*
Cc1ccc(C(C(=O)NC2CCCCC2)N(Cc2ccccc2)C(=O)Cc2c[nH]c3ccccc23)o1 (stereo not drawn),-11%,20µM*,17%[10 µM],3%
COC(=O)c1cc2nc(-c3ccccc3)cc(C)n2n1,6%,-6%,-22%,?
CSc1nc(N)nc(SCCS(=O)(=O)c2ccc(Cl)cc2)c1C#N,9%,10µM*,-13%[0.074 µM],-11%
COc1ccc2cc3c(N)nn(C(=O)c4ccc(OC)c(OC)c4)c3nc2c1,14%,·,·,·
Cc1ccc(-n2ncc3c(NCc4ccco4)ncnc32)cc1C,·,0.005µM*,-62%,?
SMILES,L3MBTL1 block,HTT aggregate,HTT ATP protect,JMJD2E inh
N#C/C(=C\c1ccccc1)C(=O)Nc1cc(S(=O)(=O)N2CCOCC2)ccc1N1CCCC1,-10%,?,0.71µM*,11%
CCN(CC)C(=O)c1sc(NC(=O)c2ccc(C)c([N+](=O)[O-])c2)c(C#N)c1C,3%,13µM*,-45%,-4%
COC(=O)c1sccc1NC(=O)Cc1ccc(OC)cc1,20%,40µM*,·,2%
COC(=O)C/C=C\[C@@H](C)[C@@H](/C=N\OC[C@@H](O)[C@H]1O[C@H]2OC(C)(C)O[C@H]2[C@@H]1O)NS(=O)(=O)c1ccc(C)cc1,·,·,-3%[10 µM],·
Cc1cccc(Nc2nc(N)c([N+](=O)[O-])c(N3CCCC(C)C3)n2)c1 (stereo not drawn),32µM*,-4%,7%[10 µM],3%
C[C@@]1(O)C(O)[C@@H](CO)O[C@H]1n1cnc2c(NC3CCCC3)nc(Cl)nc21 (stereo partly drawn),·,·,-41%,2%
Cn1nccc1C(=O)Oc1ccc(/C=N/NC(=O)c2ccccc2O)cc1,·,?,0.89µM*,?
COCCn1c(=O)c(-c2cccs2)nc2cnc(N3CCOCC3)nc21,·,·,-29%,·
O=C(Nc1ccc(N2CCN(C(=O)c3ccco3)CC2)c(Cl)c1)c1cccs1,-5%,?,4%[1.9 µM],-10%
O=C1CCC[C@@H](C2=CCCCC2=O)C1,·,·,-52%[10 µM],·
Cn1ccc2cc3c(cc21)CCN3C(=O)Nc1cccnc1,-3%,-6%,-66%,35µM*!
COc1ccc(S(=O)(=O)N(C(=O)c2ccco2)c2cc3sc(=O)oc3c3ccccc23)cc1,-9%,19%,-4%[10 µM],13µM*

# Screening results: PubChem BioAssay, National Center for Advancing Translational Sciences (NCATS)
